The source made the active and inactive calls.
Tested on: not listed separately
Assay: S6 kinase pathway phospho-S6 level changes – cell-based, A549, cytoblot, luminescence, serum-stimulated, primary screen (AID 1158);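 also: serum-stimulated A549 lung adenocarcinoma cells; signal is phosphorylated S6 detected by cytoblot immunostaining with HRP secondary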
Conditions: 5 h, higher = more signal

z-score, -0.259:
Cc1ccc(S(=O)(=O)N2[C@@H](c3ccccc3)C(C(=O)O)=CC[C@H]2c2ccccc2)cc1

z-score, 0.843:
N#Cc1ccc(NN2C(C(O)CCc3ccccc3)C=CC3C(=O)N(c4ccccc4)C(=O)C32)cc1 (centres undefined)

z-score, -0.0259:
C#CCCCON=C1C[C@@H](O)[C@@H](O)[C@@H]2[C@@H]3C(=O)N(Cc4ccc5c(c4)OCO5)C(=O)[C@@H]3CC[C@@H]12

z-score, 0.95:
Cc1ccc(S[C@]2(C(=O)NC3CC3)CC(=O)N(Cc3cc(C(F)(F)F)cc(C(F)(F)F)c3)[C@@H]2c2ccc(CO)cc2)cc1

Target: NADPH oxidase 2 (Homo sapiens) (UniProt P04839)
Assay: compounds shifting NOX2 Amplex Red fluorescence – cell-based, HEK293-NOX2, PMA-stimulated, NOX inhibitor project, primary screen (AID 1159); also: test concentration not given here
Conditions: 45 min, higher = more signal, called active from +8 up or from −8 down

NADPH oxidase 2 (Homo sapiens), sequence (P04839 whole entry, looked up): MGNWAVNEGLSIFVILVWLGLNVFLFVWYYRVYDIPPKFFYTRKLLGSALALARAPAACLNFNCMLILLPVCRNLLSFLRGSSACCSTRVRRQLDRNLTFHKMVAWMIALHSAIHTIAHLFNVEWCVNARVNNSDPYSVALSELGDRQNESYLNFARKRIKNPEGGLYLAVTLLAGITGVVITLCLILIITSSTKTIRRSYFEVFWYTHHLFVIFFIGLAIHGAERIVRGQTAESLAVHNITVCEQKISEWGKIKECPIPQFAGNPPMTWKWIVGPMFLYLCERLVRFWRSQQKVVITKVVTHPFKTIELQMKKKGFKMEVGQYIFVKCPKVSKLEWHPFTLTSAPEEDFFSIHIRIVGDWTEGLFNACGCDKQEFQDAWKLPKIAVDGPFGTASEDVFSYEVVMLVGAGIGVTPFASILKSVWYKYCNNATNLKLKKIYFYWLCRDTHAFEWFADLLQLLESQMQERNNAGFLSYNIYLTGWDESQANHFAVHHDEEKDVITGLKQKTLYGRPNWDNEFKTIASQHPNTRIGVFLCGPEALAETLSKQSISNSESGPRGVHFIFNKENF

z-score, inactive:
COc1cc(CO)cc(I)c1O[C@H]1C=C(C(=O)NCCO)C[C@@H](N(CC2CCCCC2)C(=O)c2cc3ccccc3oc2=O)[C@@H]1O -0.289
C=C(CCCC)/C(=C/C[C@@H](OC(=O)c1ccncc1)c1cccc(OCCO)c1)c1cc(C(=O)OC)ccc1OC 1.33
C=CCC(OC(C)=O)[C@@H]1[C@@H](N(Cc2ccc(-c3ccccc3)cc2)C(=O)c2ccc(-c3ccccc3)cc2)c2cc(OCCCO)ccc2N1C(=O)Cc1ccc(OC)cc1 (some centres undefined) -1.56
CC(=O)NCCCC[C@@H]1NC(=O)[C@H]2C[C@@H](C(=O)NCCCCCCN(C)C)[C@@H](c3ccc(O)cc3)N2C1=O -0.768
Cc1ccc(S[C@]2(C(=O)NC(C)C)CC(=O)N(C3Cc4ccccc4C3)[C@@H]2c2ccc(CO)cc2)cc1 0.0257
Cc1ccc(N2C(=O)c3ccccc3[C@](C)(C(=O)NCC(C)C)[C@@H]2c2ccc(CO)cc2)nc1 0.253
[N-]=[N+]=NCc1ccccc1C[C@]1(C(=O)N2CCCCC2)N=C(c2ccc(OCCCO)cc2)O[C@H]1c1ccccc1CN=[N+]=[N-] 0.545
C=C(CCCC)/C(=C/C[C@H](OC(=O)c1ccncc1)c1cccc(OCCO)c1)c1cc(C(=O)OC)ccc1OC -3.36
O=C(CS)NCCCCCCNC(=O)[C@@H]1C[C@@H]2C(=O)N[C@@H](Cc3ccccc3)C(=O)N2[C@@H]1c1ccc(O)cc1 1.48
C=C(CCCC)C(=O)CC[C@@H](OC(=O)c1cccnc1)c1cccc(OCCO)c1 0.849
COc1ccc([C@H]2C[C@H]3C(Br)=C[C@]2(OC)C(=O)[C@]32CO2)cc1 0.0866
C=C(C(=O)CC[C@H](OC(=O)c1ccccc1-c1ccccc1C(=O)O)c1ccc(CO)o1)C(C)C -0.162
C#CCCCON=C1C[C@@H](O)[C@@H](O)[C@@H]2[C@@H]3C(=O)N(Cc4ccc5c(c4)OCO5)C(=O)[C@@H]3CC[C@H]12 -0.275
COC(=O)c1ccc(C#CC(NP(=O)(c2ccccc2)c2ccccc2)c2ccccc2)cc1 (centres undefined) 0.00908
CCOC(=O)C1=CC[C@@H](c2ccc(-c3ccc(OCc4ccccc4)cc3)c(OC)c2)N(S(=O)(=O)c2ccc(C)cc2)[C@H]1c1ccccc1 1.31
CC(c1ccccc1)C(O)C1C=CC2C(=O)N(C)C(=O)C2N1N(c1ccccc1)c1ccccc1 (centres undefined) -0.735
C=C[C@H](OC)[C@@H](OC(=O)Nc1ccc(SC)cc1)c1ccc(O)c(F)c1 -2.96
C=C(CCCC)C(=O)CC[C@@H](OC(C)=O)c1ccccc1OCCO 0.356
CC(=O)NCCCC[C@@H]1NC(=O)[C@H]2C[C@@H](C(=O)NCCCCCCN(C)C)[C@@H](c3cccc(OCCO)c3)N2C1=O 0.779
CCCC=C(CCC)[C@@H](NS(=O)(=O)c1cccc(C(F)(F)F)c1)c1ccc(C(=O)OC)cc1 0.139
O=C(NCc1ccccc1)[C@@]1(Cc2ccccc2)COC(c2ccc(OCCCO)cc2)=N1 -3.55
[N-]=[N+]=NCc1ccccc1[C@H]1OC(c2ccc(OCCCO)cc2)=N[C@@]1(Cc1ccccc1N=[N+]=[N-])C(=O)NCc1ccccc1 -0.627
NC(=O)NCC#Cc1ccc2c(c1)[C@]1(C(=O)N2)[C@H](C(=O)N2CCCCCCC2)[C@H]2C(=O)O[C@H](c3ccccc3)[C@H](c3ccccc3)N2[C@@H]1c1ccccc1OCCO 2
C#CCNC(/C=C/c1ccccc1)CO (centres undefined) -0.867
O=C1C2C=CC(C(O)C(c3ccccc3)c3ccccc3)N(Nc3ccc([N+](=O)[O-])cc3)C2C(=O)N1c1ccccc1 (centres undefined) 0.128

Source: PubChem BioAssay
